{"source": "PubChem BioAssay (EPA / NIEHS)", "note": "Active and inactive are the calls of the source. How the source made its calls: active means hit-call score of the fitted dose curve at least 0.9, where 1 is the maximum; inactive means score below 0.9."}
{"target": "Aryl hydrocarbon receptor (Homo sapiens) (UniProt P35869)", "sequence (P35869 whole entry, looked up)": "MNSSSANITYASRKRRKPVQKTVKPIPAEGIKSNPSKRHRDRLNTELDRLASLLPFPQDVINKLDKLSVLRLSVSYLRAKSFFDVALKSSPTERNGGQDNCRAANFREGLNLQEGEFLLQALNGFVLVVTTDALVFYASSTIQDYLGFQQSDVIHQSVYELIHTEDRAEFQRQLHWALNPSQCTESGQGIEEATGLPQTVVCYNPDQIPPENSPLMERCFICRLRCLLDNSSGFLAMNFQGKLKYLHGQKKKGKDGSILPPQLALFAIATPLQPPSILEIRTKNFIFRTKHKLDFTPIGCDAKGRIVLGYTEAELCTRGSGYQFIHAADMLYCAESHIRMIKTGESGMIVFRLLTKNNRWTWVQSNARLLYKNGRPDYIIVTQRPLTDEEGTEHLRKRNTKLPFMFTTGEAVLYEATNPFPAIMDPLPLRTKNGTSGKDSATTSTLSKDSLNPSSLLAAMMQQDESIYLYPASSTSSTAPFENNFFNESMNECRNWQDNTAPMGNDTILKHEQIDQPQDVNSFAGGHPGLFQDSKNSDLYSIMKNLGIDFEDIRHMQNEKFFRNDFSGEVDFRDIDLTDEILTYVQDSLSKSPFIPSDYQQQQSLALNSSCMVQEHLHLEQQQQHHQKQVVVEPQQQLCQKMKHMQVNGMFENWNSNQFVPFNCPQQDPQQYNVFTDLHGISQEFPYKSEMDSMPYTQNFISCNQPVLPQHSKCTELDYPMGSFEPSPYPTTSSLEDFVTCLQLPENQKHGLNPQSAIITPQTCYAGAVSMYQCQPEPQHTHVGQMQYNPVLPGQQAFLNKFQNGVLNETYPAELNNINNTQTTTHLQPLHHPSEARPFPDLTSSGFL", "test": "ATG_Ahr_CIS: Attagene CIS-FACTORIAL HepG2 Assay for human Aryl Hydrocarbon Receptor (Ahr) (AID 2282930)", "settings": "HepG2 AhR cis-factorial reporter transcription; actives raise or lower the signal", "protocol": "ATG_CIS is a cell-based, multiplexed-readout assay that uses HepG2, a human liver cell line, with measurements taken at 24 hours after chemical dosing in a 24-well plate.ATG_Ahr_CIS is one of 52 assay component(s) measured or calculated from the ATG_CIS assay. It is designed to make measurements of mRNA induction, a form of inducible reporter, as detected with fluorescence intensity signals by Reverse transcription polymerase chain reaction (RT-PCR) and Capillary electrophoresis technology.Data from the assay component ATG_Ahr_CIS was analyzed into 1 assay endpoint. This assay endpoint, ATG_Ahr_CIS, was analyzed with bidirectional fitting relative to DMSO as the negative control and baseline of activity. Using a type of inducible reporter, measures of mRNA for gain or loss-of-signal activity can be used to understand the reporter gene at the transcription factor-level as they relate to the gene AHR. Furthermore, this assay endpoint can be referred to as a primary readout, because this assay has produced multiple assay endpoints where this one serves a reporter gene function. To generalize the intended target to other relatable targets, this assay endpoint is annotated to the dna binding intended target family, where the subfamily is basic helix-loop-helix protein.\nHuman liver HepG2 cells are transiently transfected with multiple reporter transcription units (MRTUs) in 6-well plates using FuGene 6 reagent (Roche; 3 ml FuGene/1 mg DNA). The MRTU constructs are regulated by a cis-regulating element (promoter). […] A major difference between the CIS and TRANS system is that in CIS activities of endogenous TFs are measured, whereas the TRANS assay evaluates changes in activities of exogenous, chimeric NR-Gal4 proteins. […] At the end of 24 hour incubation, total RNA was isolated using TriZol reagent (Invitrogen). The isolated RNA is then reverse-transcribed using oligo(dT) primer and Mo-MLV reverse transcriptase (Invitrogen) with DNAse I (Ambion) treatment for 30 min. The one-tenth of the produced cDNA was amplified by PCR using Taq DNA polymerase (Invitrogen) and two reporter sequence-specific primers. The PCR products were fluorescently labeled by primer extension with 6-arboxyfluorescein (6-FAM) 5'-labeled reporter sequence-specific primer (2 min at 95 C, 20 s at 68 C and 10 min at 72 C) and these products were digested with 5U of HpaI (New England Biolabs) for 2h at 37 C. […] The raw capillary electrophoresis data was processed using Attagraph software (Attagene)."}
{"smiles": "c1cc(C(c2ccc(OCC3CO3)cc2)c2ccc(OCC3CO3)cc2)ccc1OCC1CO1", "note": "(stereo not given)", "outcome": "inactive"}
{"smiles": "CN(CCOc1ccc(CC2SC(=O)NC2=O)cc1)c1ccccn1", "note": "(stereo not given)", "outcome": "inactive"}
{"smiles": "CC(C)c1ccc(C(C)C)cc1", "outcome": "inactive"}
{"smiles": "Nc1cccc(S(=O)(=O)c2cccc(N)c2)c1", "outcome": "inactive"}
{"smiles": "CCn1c2ccccc2c2cc(N)ccc21", "AC50": "5.05 µM (active)"}
{"smiles": "CC(=O)C=CC1=C(C)CCCC1(C)C", "outcome": "inactive"}
{"smiles": "CCC/C=C/C=O", "outcome": "inactive"}
{"smiles": "COC(=O)c1ccc(C)cc1", "outcome": "inactive"}
{"smiles": "O=Cc1ccc(Cl)c([N+](=O)[O-])c1", "outcome": "inactive"}
{"smiles": "CC1CCC(C(C)CS)CC1S", "note": "(stereo not given)", "AC50": "45.9 µM (active)"}
{"smiles": "NNc1nc(-c2ccc(N)cc2)cs1", "outcome": "inactive"}
{"smiles": "Nc1cc(Cl)c(O)c(Cl)c1", "outcome": "inactive"}
{"smiles": "C=C(C)C1CCC(C)CC1O", "note": "(stereo not given)", "outcome": "inactive"}
{"smiles": "CCCCCCCCCCCCCOS(=O)(=O)O", "outcome": "inactive"}
{"smiles": "CC(C)c1cccc(O)c1", "outcome": "inactive"}
{"smiles": "O=C(O)CCCCCCCC(=O)O", "outcome": "inactive"}
{"smiles": "CCCCCCCCCC=O", "outcome": "inactive"}
{"smiles": "C=C(C)C(=O)O[C@H]1C[C@@H]2CC[C@@]1(C)C2(C)C", "AC50": "137 µM (active)"}
{"smiles": "O=C(OCc1ccccc1)C(=O)OCc1ccccc1", "outcome": "inactive"}
{"smiles": "Cc1ccccc1C=O", "AC50": "53.5 µM (active)"}
{"smiles": "NCCOCCO", "outcome": "inactive"}
{"smiles": "CCCCCCCCCCCCCCCCCC(=O)OCC(CC)CCCC", "note": "(stereo not given)", "outcome": "inactive"}
{"smiles": "CCCCO", "outcome": "inactive"}
{"smiles": "COC(=O)C1=C(C)NC(C)=C(C(=O)OCCN(C)Cc2ccccc2)C1c1cccc([N+](=O)[O-])c1", "note": "(stereo not given)", "outcome": "inactive"}
{"smiles": "CCCCCC(CO)CCC", "note": "(stereo not given)", "outcome": "inactive"}
{"smiles": "CCc1ccc(C=O)cc1", "outcome": "inactive"}
{"smiles": "CCCCCC=CCC(=O)OC", "outcome": "inactive"}
{"smiles": "CCCCC[Si](OCC)(OCC)OCC", "outcome": "inactive"}
{"smiles": "COc1c(Cl)c(Cl)c(Cl)c(Cl)c1Cl", "outcome": "inactive"}
{"smiles": "CCC(=O)/C=C/C1C(C)=CCCC1(C)C", "note": "(stereo not given)", "outcome": "inactive"}
{"smiles": "COc1ccc(O)cc1", "outcome": "inactive"}
{"smiles": "CC1(C)C(=O)N(Br)C(=O)N1Cl", "outcome": "inactive"}
{"smiles": "CC(CCO)CCCC(C)(C)O", "note": "(stereo not given)", "outcome": "inactive"}
{"smiles": "CCN(CC)c1ccc2c(-c3ccccc3C(=O)O)c3ccc(=[N+](CC)CC)cc-3oc2c1", "outcome": "inactive"}
{"smiles": "CC1CC(OC(=O)c2ccccc2O)CC(C)(C)C1", "note": "(stereo not given)", "outcome": "inactive"}
{"smiles": "COc1cc(C=O)ccc1OC(=O)C(C)C", "outcome": "inactive"}
{"smiles": "CNCCO", "outcome": "inactive"}
{"smiles": "Cc1ncc([N+](=O)[O-])n1C", "outcome": "inactive"}
{"smiles": "CCCCc1ccc(N)cc1", "outcome": "inactive"}
{"smiles": "CC(C)(Oc1ccc(CCNC(=O)c2ccc(Cl)cc2)cc1)C(=O)O", "outcome": "inactive"}
